Measurements as given in PubChem BioAssay (NCATS).
Unmarked numbers belong to inactive results. Records with an inconclusive call do not appear. Calls of active or inactive are those of the source. Unless noted, calls follow the shape of the dose curve; as a rule, active = well fitted curve in either direction with a large enough effect (not every such curve was filed as active); inconclusive = small, poorly fitted or top-dose-only effect, or another doubt; inactive = flat fitted curve, though single readings scatter.

What was measured:
[1] = AP1 Signaling Pathway (AID 357); settings: ME-180 AP-1-bla reporter, EGF-induced, beta-lactamase ratio, 5 h; at 17.2 µM (top of the series) unless noted;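 also: ME-180 reporter cells stimulated with EGF at its EC50 level; % is scaled to controls: 0 for no effect and ±100 for the full control effect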
Method in brief: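 A ratiometric CCF4 readout (405 nm excitation; 460 and 530 nm emission) quantified AP-1-driven beta-lactamase in ME-180 cells after 5 h with compound and EC50 EGF; AC50 values were derived for activators and inhibitors.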

[2] = Stat Signaling Pathway (AID 446); settings: ME-180 SIE beta-lactamase reporter, IL-6 stimulated, 5 h; at 17.2 µM (top of the series) unless noted;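 also: ME-180 cervical cancer cells given 40 pM IL-6 alongside compound; SIE-controlled beta-lactamase reporter measured as 460/530 nm FRET emission ratio; % is scaled to controls: 0 for no effect and ±100 for the full control effect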
Method in brief: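 FRET read-out (405 nm excitation, 460/530 nm emission) of a beta-lactamase reporter under a STAT-inducible element in ME-180 cervical carcinoma cells. Cells with compound receive 40 pM IL-6 for 5 h. Values are normalised to AC90 stimulation and AC90 JAK-inhibitor controls.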

[3] = molecular target: Glucocorticoid receptor (Homo sapiens) (UniProt P04150); assay: GR-GFP Redistribution (AID 450;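 active = compounds whose dose series gives a full or clear partial fitted curve of increased nuclear translocation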; also: potency is read from the fitted curve at half-maximal effect)
[4] = qHTS Assay for Identification of Small Molecule Agonists for Hypoxia Response Element Signaling Pathway (AID 914; active = well fitted activation curve with a large enough effect in the signal ratio, with a control signal flat, not every such curve was filed as active; the % refers to the signal ratio; also: potency is read from the fitted curve at half-maximal effect; as to activation: % of control where 0% means no effect); settings: ME-180 (cervical carcinoma) HRE-bla reporter, beta-lactamase ratio, CoCl2, 17 h; activation: hits give high values
Method in brief: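 Compounds in a titration series were added to ME-180 reporter cells alongside an EC50 level of CoCl2. After 17 hours, beta-lactamase activity was read as the 460nm/530nm emission ratio of CCF4, giving AC50 values.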

[5] = molecular target: Glucocorticoid receptor (Homo sapiens) (UniProt P04150); assay: GR-EFC Redistribution (AID 451; calls by dose curve; also: potency is read from the fitted curve at half-maximal effect); settings: CHO-K1 GR-EFC translocation, beta-gal luminescence, 2 h
Method in brief: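 Translocation of GR-ED fusion to nuclear EA restores b-gal, read by luminescence after 1 h room-temperature detection. Engineered CHO-K1 biosensor cells, 1,000/well, exposed 2 h at 37 C to titrations up to 46 uM final.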

[6] = molecular target: Mitogen-activated protein kinase 10 (Mus musculus) (UniProt Q61831); assay: JNK3 AlphaScreen Assay (AID 530);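 also: kinase came from lysate of stimulated human HepG2 cells; signal reports phosphorylation of biotinylated GST-cJun 1-79 at Ser73 with 10 µM ATP; % is scaled to controls: 0 for no effect and ±100 for the full control effect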
Method in brief: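 qHTS titrations with 15 min compound pre-incubation before adding ATP (10 uM final). Read-out: AlphaScreen of Ser73-phosphorylated biotin-GST-cJun using HepG2 lysate JNK3 activated by IL-1β and TNFα.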

[7] = molecular target: 3',5'-cyclic-AMP phosphodiesterase 4B (Homo sapiens) (UniProt Q07343); assay: qHTS Assay for Inhibitors of PDE-IV (AID 607; active = well fitted activation curve with a large enough effect in the main read-out, with a control signal flat, not every such curve was filed as active; also: % of control where 0% means no effect)
Method in brief: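 Cell-based read-out of cAMP via a modified cyclic nucleotide-gated channel and membrane potential dye (535/590 nm) in HEK293 cells expressing PDE4 endogenously. Compounds tested up to 22.9 uM final; 100 uM RO 20-1724 reference.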

[8] = molecular target: Cytochrome P450 3A4 (Homo sapiens) (UniProt P08684); assay: qHTS Assay for Activators of Cytochrome P450 3A4 (AID 885; active = well fitted curve in the direction sought with a large enough effect; an effect the other way counts as inactive or inconclusive; also: nearly all actives have a fitted effect of over 65% in size)
Method in brief: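 Luminescent readout of luciferin formed from 25 uM Luciferin-PPXE (KM level) by 20 nM CYP3A4 in 200 mM KPO4, with 60 min NADPH-driven reaction at room temperature after 10 min compound exposure. Ketoconazole (57 uM) defined 100% inhibition.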

[9] = molecular target: Guanine nucleotide-binding protein G(i) subunit alpha-1 (Homo sapiens) (UniProt P63096); assay: qHTS Assay for Inhibitors of RGS12 GoLoco Motif Activity (Green Fluorophore) (AID 879; active = well fitted curve in the direction sought with a large enough effect; an effect the other way counts as inactive or inconclusive;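 also: 0% = labeled peptide with Gαi1 and full inhibition = labeled peptide alone without protein; negative values mean loss of peptide binding seen as reduced polarization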)
Method in brief: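 A drop in FITC polarization marked displacement of the FITC-tagged RGS12 GoLoco peptide (10 nM) from Gαi1 (50 nM). Compounds were incubated 10 min at room temperature in Tris pH 7.5 buffer containing 150 mM NaCl, 0.1 mM GDP and 0.05% NP40; unlabeled peptide titration served as control.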

[10] = qHTS Assay for Identification of Small Molecule Agonists for Thrombopoietin (TPO) Signaling Pathway (AID 917; active = well fitted curve in the direction sought with a large enough effect; an effect the other way counts as inactive or inconclusive; also: % is scaled to controls: 0 for no effect and ±100 for the full control effect)
Method in brief: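 Cell-based luciferase reporter screen. Mouse Ba/F3 line stably expressing human TPO receptor; IL-3 removed overnight before plating. Co-treatment with compound and EC50 TPO (26 pM), 24 hrs at 37 C, then luminescence.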

[11] = molecular target: Muscarinic acetylcholine receptor M1 (Rattus norvegicus) (UniProt P08482); assay: qHTS Assay for Antagonists of Acetylcholine Muscarinic M1 Receptor: Kinetic Measurement of Intracellular Calcium Response (AID 943; active = well fitted curve in the direction sought with a large enough effect; an effect the other way counts as inactive or inconclusive;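 also: Fluo-4 calcium signal as peak divided by basal fluorescence over 4 min; nearly all actives have a fitted effect of over 75% in size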)
Method in brief: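 Antagonism measured as reduction of carbachol-evoked (EC80, 100 nM final) calcium flux in rat M1-CHO cells after 10 min compound exposure. Fluo-4 signal read kinetically; ratio of maximal to basal fluorescence.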

[12] = molecular target: Muscarinic acetylcholine receptor M1 (Rattus norvegicus) (UniProt P08482); assay: qHTS Assay for Antagonists of Acetylcholine Muscarinic M1 Receptor: Measurement of IP-One Response (AID 944; active = well fitted curve in the direction sought with a large enough effect; an effect the other way counts as inactive or inconclusive; also: nearly all actives have a fitted effect of over 75% in size)
Method in brief: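 IP1 accumulation measured via TR-FRET between d2-IP1 and Eu-cryptate anti-IP1 antibody after carbachol (200 nM, EC80) stimulation for 30 min; rat M1-transfected CHO cells received compound 10 min before agonist.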

[13] = molecular target: Pyruvate kinase (Leishmania mexicana) (UniProt Q27686); assay: qHTS Validation Assay for Inhibitors of Leishmania Mexicana Pyruvate Kinase (AID 945; active = well fitted curve in the direction sought with a large enough effect; an effect the other way counts as inactive or inconclusive;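 also: 0% = DMSO only neutral control wells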)
Method in brief: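 Pyruvate kinase activity of E451W LmPYK (0.2 nM) was followed as ATP output after 1 h at room temperature with 0.5 mM PEP and 0.1 mM ADP, detected by PKLight luminescence.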

[14] = molecular target: Pyruvate kinase PKM (Homo sapiens) (UniProt P14618); assay: qHTS Assay for Activators of Human Muscle Pyruvate Kinase (AID 954; active = well fitted curve in the direction sought with a large enough effect, not every such curve was filed as active;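 also: 0% = uninhibited enzyme and -100% = no enzyme or full thiadiazolimine inhibition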)
Method in brief: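 ATP production by PKM2 detected via luciferase luminescence after 1 h room-temperature reaction (0.1 nM enzyme, PEP at Km 0.5 mM, ADP 0.1 mM, pH 7.2 imidazole buffer). Inhibition scaled to no-enzyme control; activation referenced to 0.3 nM enzyme wells.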

[15] = molecular target: Alpha-galactosidase A (Homo sapiens) (UniProt P06280); assay: Counterscreen for Glucocerebrosidase Inhibitors: qHTS Assay for Human alpha-Galactosidase at pH 4.5 (AID 992; active = well fitted curve in the direction sought with a large enough effect; an effect the other way counts as inactive or inconclusive; also: 0% is about no effect)
Method in brief: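 Fluorogenic 1536-well qHTS at pH 4.5 (citrate, Tween-20): 2 nM enzyme, 80 uM 4-MU-alpha-galactoside, 20 min room temperature, NaOH/glycine stop. Titration 0.7 nM to 77 uM, data normalized to no-enzyme and full-activity controls, Hill-fitted AC50.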

[16] = molecular target: alpha-glucosidase (Oryza sativa, rice) (UniProt Q653V4); assay: Counterscreen for Glucocerebrosidase Inhibitors: qHTS Assay for Rice alpha-Glucosidase at pH 5.0 (AID 997; active = well fitted curve in the direction sought with a large enough effect; an effect the other way counts as inactive or inconclusive;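 also: 0% = full activity with enzyme and -100% = basal without enzyme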)
Method in brief: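 Endpoint fluorogenic assay at pH 5.0: compounds (0.7 nM to 77 uM) titrated against 4 nM rice enzyme and 400 uM 4-MU-alpha-glucoside for 20 min at room temperature; NaOH/glycine stop, read ex 365/em 440 nm, Hill-fitted AC50.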

[17] = Confirmation and Secondary Assay for Modulators of Hemoglobin Beta Chain Splicing at IVS2 705 locus (AID 930; active = well fitted curve in the direction sought with a large enough effect; an effect the other way counts as inactive or inconclusive;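 also: HeLa cells stably expressing the EGFP-705 splicing reporter; GFP fluorescence per well restored by corrected splicing of the IVS2-705 intron in EGFP; % of control where 0% means no effect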)
Method in brief: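 Assay measures total GFP intensity per well in HeLa EGFP-705 cells after 2 days with compound; mis-splicing normally truncates EGFP, so fluorescence indicates corrected splicing.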

[18] = molecular target: Cytochrome P450 2C19 (Homo sapiens) (UniProt P33261); assay: qHTS Assay for Inhibitors and Substrates of Cytochrome P450 2C19 (AID 899; active = well fitted curve in the direction sought with a large enough effect; an effect the other way counts as inactive or inconclusive; also: potency is read from the fitted curve at half-maximal effect; nearly all actives have a fitted effect of over 60% in size)
Method in brief: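 Luminescence readout of luciferin formed from 10uM Luciferin-H EGE (KM level) by 5 nM CYP2C19 in 50mM KPO4. 60 min NADPH-driven reaction at 37C after 10 min compound preincubation; data scaled to 57uM ketoconazole inhibition.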

Chain of Glucocorticoid receptor (Homo sapiens) (P04150 whole entry, looked up, the tested form may be a part): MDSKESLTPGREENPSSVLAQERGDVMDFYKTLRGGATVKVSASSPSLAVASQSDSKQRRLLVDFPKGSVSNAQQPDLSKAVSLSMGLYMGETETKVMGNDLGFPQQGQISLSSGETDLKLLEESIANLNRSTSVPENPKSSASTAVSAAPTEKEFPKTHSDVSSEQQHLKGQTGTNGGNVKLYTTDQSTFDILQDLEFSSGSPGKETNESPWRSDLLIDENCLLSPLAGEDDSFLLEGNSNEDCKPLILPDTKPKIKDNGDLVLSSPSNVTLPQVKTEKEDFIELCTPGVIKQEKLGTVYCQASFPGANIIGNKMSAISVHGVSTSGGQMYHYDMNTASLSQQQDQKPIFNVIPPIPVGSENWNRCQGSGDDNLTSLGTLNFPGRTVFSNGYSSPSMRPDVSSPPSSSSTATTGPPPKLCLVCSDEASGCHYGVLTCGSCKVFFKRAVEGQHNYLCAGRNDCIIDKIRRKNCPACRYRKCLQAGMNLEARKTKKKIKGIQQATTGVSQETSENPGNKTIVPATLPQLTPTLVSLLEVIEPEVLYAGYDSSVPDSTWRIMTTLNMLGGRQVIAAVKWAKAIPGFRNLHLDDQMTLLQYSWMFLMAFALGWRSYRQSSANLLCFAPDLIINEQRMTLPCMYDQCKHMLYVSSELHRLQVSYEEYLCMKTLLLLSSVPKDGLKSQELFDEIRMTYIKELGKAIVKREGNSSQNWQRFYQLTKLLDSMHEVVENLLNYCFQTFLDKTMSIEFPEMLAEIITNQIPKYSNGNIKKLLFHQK
Chain of Muscarinic acetylcholine receptor M1 (Rattus norvegicus) (P08482 whole entry, looked up): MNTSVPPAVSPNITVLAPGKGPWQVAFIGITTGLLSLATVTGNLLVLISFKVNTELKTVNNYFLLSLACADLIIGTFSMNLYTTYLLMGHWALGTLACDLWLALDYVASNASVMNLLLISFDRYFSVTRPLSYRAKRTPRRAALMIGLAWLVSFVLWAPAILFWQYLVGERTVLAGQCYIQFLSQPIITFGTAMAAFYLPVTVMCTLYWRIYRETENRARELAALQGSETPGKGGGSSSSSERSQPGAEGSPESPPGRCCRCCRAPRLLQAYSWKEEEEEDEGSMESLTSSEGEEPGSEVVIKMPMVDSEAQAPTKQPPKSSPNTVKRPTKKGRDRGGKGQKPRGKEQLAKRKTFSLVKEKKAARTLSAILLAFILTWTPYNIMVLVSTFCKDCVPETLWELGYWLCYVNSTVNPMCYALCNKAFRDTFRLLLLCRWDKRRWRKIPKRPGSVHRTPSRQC
Chain of 3',5'-cyclic-AMP phosphodiesterase 4B (Homo sapiens) (Q07343 whole entry, looked up): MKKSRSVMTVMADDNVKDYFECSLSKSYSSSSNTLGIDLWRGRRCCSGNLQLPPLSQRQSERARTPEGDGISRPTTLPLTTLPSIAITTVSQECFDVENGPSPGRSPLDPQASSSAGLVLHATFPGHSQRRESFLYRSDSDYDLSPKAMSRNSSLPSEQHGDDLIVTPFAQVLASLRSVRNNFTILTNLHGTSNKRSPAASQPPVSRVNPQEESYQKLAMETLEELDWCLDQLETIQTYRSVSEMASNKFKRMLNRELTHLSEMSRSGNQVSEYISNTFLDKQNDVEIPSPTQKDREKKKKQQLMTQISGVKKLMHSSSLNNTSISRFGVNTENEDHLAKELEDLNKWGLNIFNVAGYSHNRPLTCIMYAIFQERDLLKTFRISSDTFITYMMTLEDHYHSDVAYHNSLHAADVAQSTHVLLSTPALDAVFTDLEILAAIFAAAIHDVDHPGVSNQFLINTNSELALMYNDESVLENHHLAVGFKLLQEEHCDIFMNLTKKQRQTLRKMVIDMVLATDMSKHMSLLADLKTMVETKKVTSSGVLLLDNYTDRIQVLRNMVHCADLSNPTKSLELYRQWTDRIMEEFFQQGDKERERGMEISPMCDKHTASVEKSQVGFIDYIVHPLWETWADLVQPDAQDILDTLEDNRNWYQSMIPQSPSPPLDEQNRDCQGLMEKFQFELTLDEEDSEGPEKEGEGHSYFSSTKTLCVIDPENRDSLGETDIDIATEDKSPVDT
Chain of Cytochrome P450 3A4 (Homo sapiens) (P08684 whole entry, looked up): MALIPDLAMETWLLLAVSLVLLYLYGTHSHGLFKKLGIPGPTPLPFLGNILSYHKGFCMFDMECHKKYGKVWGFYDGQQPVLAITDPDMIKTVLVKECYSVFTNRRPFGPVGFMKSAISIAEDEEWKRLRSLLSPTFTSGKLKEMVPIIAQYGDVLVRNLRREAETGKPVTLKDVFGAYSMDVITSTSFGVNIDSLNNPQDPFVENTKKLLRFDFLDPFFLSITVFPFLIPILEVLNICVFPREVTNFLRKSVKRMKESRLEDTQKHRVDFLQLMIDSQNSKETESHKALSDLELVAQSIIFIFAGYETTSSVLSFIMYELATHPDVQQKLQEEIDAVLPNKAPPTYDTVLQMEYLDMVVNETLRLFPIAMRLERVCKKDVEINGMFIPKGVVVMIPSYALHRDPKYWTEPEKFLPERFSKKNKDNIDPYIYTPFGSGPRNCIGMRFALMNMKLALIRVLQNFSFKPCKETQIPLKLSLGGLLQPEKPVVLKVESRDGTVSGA
Chain of Alpha-galactosidase A (Homo sapiens) (P06280 whole entry, looked up): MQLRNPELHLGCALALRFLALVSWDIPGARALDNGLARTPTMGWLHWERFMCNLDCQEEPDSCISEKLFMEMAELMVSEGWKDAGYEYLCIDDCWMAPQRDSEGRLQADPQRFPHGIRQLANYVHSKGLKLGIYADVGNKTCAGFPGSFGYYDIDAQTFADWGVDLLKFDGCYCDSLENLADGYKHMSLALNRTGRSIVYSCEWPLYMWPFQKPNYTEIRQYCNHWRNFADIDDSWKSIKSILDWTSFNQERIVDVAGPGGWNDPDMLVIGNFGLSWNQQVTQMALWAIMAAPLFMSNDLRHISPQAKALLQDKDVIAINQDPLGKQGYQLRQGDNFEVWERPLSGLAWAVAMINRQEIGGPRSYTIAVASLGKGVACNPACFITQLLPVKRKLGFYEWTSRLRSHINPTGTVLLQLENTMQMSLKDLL
Chain of Pyruvate kinase (Leishmania mexicana) (Q27686 2-499 E452W): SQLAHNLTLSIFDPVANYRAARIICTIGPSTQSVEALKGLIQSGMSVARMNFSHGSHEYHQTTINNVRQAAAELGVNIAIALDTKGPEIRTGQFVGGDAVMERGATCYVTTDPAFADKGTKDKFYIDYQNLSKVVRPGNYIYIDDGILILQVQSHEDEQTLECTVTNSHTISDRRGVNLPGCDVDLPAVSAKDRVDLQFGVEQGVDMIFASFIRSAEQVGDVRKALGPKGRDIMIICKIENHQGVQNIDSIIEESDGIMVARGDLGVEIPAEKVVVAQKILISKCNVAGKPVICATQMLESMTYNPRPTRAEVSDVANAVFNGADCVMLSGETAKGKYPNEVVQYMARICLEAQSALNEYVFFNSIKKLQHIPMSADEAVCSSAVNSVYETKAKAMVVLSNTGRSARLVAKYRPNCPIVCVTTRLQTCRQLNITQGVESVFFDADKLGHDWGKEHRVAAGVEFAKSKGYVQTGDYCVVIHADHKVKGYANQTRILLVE
Chain of Pyruvate kinase PKM (Homo sapiens) (P14618 whole entry, looked up): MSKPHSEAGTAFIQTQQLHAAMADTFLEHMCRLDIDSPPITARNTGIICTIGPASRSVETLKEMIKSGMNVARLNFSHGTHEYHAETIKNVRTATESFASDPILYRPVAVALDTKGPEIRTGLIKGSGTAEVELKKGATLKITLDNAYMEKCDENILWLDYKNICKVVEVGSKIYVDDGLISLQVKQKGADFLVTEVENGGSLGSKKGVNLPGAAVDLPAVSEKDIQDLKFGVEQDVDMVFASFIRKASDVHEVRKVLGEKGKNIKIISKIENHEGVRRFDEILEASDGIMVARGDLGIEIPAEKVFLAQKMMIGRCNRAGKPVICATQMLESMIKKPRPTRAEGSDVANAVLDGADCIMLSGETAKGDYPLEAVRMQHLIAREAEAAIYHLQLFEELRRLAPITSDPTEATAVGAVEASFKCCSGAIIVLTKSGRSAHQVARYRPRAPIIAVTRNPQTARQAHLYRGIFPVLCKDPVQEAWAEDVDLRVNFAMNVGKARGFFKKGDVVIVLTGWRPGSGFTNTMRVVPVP
Chain of Cytochrome P450 2C19 (Homo sapiens) (P33261 whole entry, looked up): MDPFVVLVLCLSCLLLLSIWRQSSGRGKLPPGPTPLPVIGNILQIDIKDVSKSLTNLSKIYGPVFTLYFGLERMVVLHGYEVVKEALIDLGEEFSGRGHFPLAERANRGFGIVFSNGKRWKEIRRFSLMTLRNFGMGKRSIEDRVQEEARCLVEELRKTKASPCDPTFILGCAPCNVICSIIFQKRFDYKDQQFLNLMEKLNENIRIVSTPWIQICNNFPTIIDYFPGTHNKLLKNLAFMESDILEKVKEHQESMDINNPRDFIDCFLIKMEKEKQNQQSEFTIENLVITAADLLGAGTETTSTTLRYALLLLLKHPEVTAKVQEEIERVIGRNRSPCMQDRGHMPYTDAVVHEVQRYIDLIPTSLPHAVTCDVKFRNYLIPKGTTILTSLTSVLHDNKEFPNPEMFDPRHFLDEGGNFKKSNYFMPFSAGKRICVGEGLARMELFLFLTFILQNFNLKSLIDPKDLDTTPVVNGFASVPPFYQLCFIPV
Chain of Guanine nucleotide-binding protein G(i) subunit alpha-1 (Homo sapiens) (P63096 whole entry, looked up): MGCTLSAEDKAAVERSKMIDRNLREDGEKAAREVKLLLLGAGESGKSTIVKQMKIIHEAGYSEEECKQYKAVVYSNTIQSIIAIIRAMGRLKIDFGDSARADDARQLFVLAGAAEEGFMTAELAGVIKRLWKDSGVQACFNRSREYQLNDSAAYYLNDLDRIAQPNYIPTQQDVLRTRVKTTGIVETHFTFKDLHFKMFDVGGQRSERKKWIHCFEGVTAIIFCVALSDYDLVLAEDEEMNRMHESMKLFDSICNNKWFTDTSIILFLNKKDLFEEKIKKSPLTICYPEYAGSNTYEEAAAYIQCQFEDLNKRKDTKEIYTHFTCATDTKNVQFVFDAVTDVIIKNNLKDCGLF

## N#CC1=C(N)OC2=C(C(=O)CCC2)[C@]12C(=O)N(CC(N)=O)c1ccccc12
[1]
  activity change, negative = inhibition: 12%
[2]
  activity, negative = inhibition: 1.02%
[3]
  Potency: > 20.6 µM
[4]
  activation: -22.1%

## CC(CN1CCN(C)CC1)OC(=O)c1ccc(Cl)cc1Cl (stereo not given)
[1]
  activity change, negative = inhibition: 12%
[2]
  activity, negative = inhibition: -1.03%
[3]
  Potency: > 20.6 µM
[4]
  activation: -4.39%

## CC[C@H](c1ccccc1)c1cc(C(C)(C)C)cc(C(C)(C)C)c1O
[1]
  activity change, negative = inhibition: 7.36% [at 7.69 µM]
[2]
  activity, negative = inhibition: 3.9% [at 7.69 µM]
[3]
  Potency: > 46 µM
[5]
  Potency: > 9.22 µM
[6]
  activity change, negative = inhibition: 6.57% [at 11.4 µM]
[7]
  Potency: inactive
[8]
  activity change, positive = activation: -33% [at 11.4 µM]

## c1ccc2c(c1)NC(c1ccncc1)n1c-2nc2ccccc21 (stereo not given)
[1]
  activity change, negative = inhibition: -17.1%
[2]
  activity, negative = inhibition: -7.32%
[3]
  Potency: > 20.6 µM
[4]
  activation: 15.3%

## NC[C@@H]1O[C@@H](O[C@H]2[C@@H](O)[C@H](O[C@@H]3[C@H](O)[C@H](N)C[C@H](N)[C@H]3O[C@@H]3O[C@@H](CO)[C@H](O)[C@H](O)[C@@H]3N)O[C@H]2CO)[C@H](N)[C@H](O)[C@@H]1O
[1]
  activity change, negative = inhibition: 7.75% [at 38 µM]
[2]
  activity, negative = inhibition: -13.5% [at 38 µM]
[3]
  Potency: > 46 µM
[5]
  Potency: > 46 µM
[7]
  Potency: inactive
[9]
  outcome: inactive
[10]
  Potency: inactive
[11]
  Potency: inactive
[12]
  Potency: inactive
[13]
  Potency: inactive
[14]
  outcome: inactive
[15]
  outcome: inactive
[16]
  outcome: inactive

## CCN1CCN(c2nc3c(C)cccn3c(=O)c2/C=C(\C#N)S(=O)(=O)c2ccccc2)CC1
[1]
  activity change, negative = inhibition: -5.82%
[2]
  activity, negative = inhibition: -5.71%
[3]
  Potency: > 20.6 µM
[4]
  activation: 5.25%

## COc1nc(N(C)S(=O)(=O)c2ccc(C)cc2)nc(C)c1Cl
[1]
  activity change, negative = inhibition: -2.26%
[2]
  activity, negative = inhibition: 5.02%
[3]
  Potency: > 20.6 µM
[4]
  activation: -6.79%

## Cc1ccc(CNC(=O)c2cc3c(=O)n4ccccc4nc3n(Cc3ccco3)c2=N)cc1
[1]
  activity change, negative = inhibition: 5.13%
[2]
  activity, negative = inhibition: 22.1%
[3]
  Potency: > 20.6 µM
[4]
  Potency: 5.01 µM (active)

## N=c1c(C(=O)NCc2ccccc2)cc2c(=O)n3ccccc3nc2n1Cc1ccco1
[1]
  activity change, negative = inhibition: -5.29%
[2]
  activity, negative = inhibition: 19.8%
[3]
  Potency: > 20.6 µM
[4]
  Potency: 6.31 µM (active)

## CCOC(=O)c1sc2c(c1C)c(=O)c(C(=O)OCC)cn2CC
[1]
  activity change, negative = inhibition: -9.16%
[2]
  activity, negative = inhibition: 6.04%
[3]
  Potency: > 20.6 µM
[4]
  activation: 16.2%

## CCC(=O)Nc1c(C#N)c2nc3ccccc3nc2n1C1CCCCC1
[1]
  activity change, negative = inhibition: -0.0903%
[2]
  activity, negative = inhibition: 20.4%
[3]
  Potency: > 20.6 µM
[4]
  Potency: 10 µM (active)

## C[N+](C)(C)CCN(Cc1cccs1)c1ccccn1
[1]
  activity change, negative = inhibition: -6.68% [at 7.69 µM]
[2]
  activity, negative = inhibition: -4.68% [at 7.69 µM]
[3]
  Potency: > 46 µM
[5]
  Potency: > 9.22 µM
[6]
  activity change, negative = inhibition: 0.454% [at 11.4 µM]
[4]
  activation: 3.56%

## CC1(C)CCN(Cc2ccccc2)C1CC#N (stereo not given)
[1]
  activity change, negative = inhibition: -13.4%
[2]
  activity, negative = inhibition: 6.87%
[3]
  Potency: > 20.6 µM
[4]
  activation: 7.94%

## CCCc1cc(=O)oc2c(CN3CCN(C)CC3)c(O)c(Cl)cc12
[1]
  activity change, negative = inhibition: -0.941%
[2]
  activity, negative = inhibition: -1.37%
[3]
  Potency: > 20.6 µM
[4]
  Potency: 5.01 µM (active)

## CCOC(=O)C1=C(C)NC(C)=C(C(=O)OC)[C@@H]1c1cccc(Cl)c1Cl
[1]
  activity change, negative = inhibition: -13.1%
[2]
  activity, negative = inhibition: -13.3%
[3]
  Potency: > 20.6 µM
[6]
  Potency: inactive

## Cc1ccc(S(=O)(=O)c2cc3c(=O)n4ccccc4nc3n(C)c2=N)cc1
[1]
  activity change, negative = inhibition: 23.8%
[2]
  activity, negative = inhibition: 26.2%
[3]
  Potency: > 20.6 µM
[4]
  Potency: 7.94 µM (active)

## Cc1cccc(CNc2ccnc(-c3ccc(N(C)C)cc3)n2)c1
[1]
  activity change, negative = inhibition: -16% [at 7.69 µM]
[2]
  activity, negative = inhibition: -22.6% [at 7.69 µM]
[3]
  Potency: > 46 µM
[5]
  Potency: > 46 µM
[6]
  Potency: inactive
[17]
  Potency: inactive

## Cc1nnc2c(NC(C)C)nc3ccccc3n12
[1]
  activity change, negative = inhibition: 14.9%
[2]
  activity, negative = inhibition: -12.6%
[3]
  Potency: > 20.6 µM
[4]
  Potency: 10 µM (active)

## Clc1ccc([C@@H](c2ccccc2Cl)C(Cl)Cl)cc1
[1]
  activity change, negative = inhibition: -7.25% [at 38 µM]
[2]
  activity, negative = inhibition: 2.17% [at 38 µM]
[3]
  Potency: > 46 µM
[5]
  Potency: > 46 µM
[18]
  Potency: 0.631 µM (active)

## CCOCCSc1nc2c(c(=O)[nH]c(=O)n2C)n1CCCc1ccccc1
[1]
  activity change, negative = inhibition: 3.98%
[2]
  activity, negative = inhibition: -3.21%
[3]
  Potency: > 20.6 µM
[4]
  activation: 6%

## COC(=O)c1[nH]c2cc(OC)ccc2c1NC(=O)CCN1CCCC(C)(C)C1
[1]
  activity change, negative = inhibition: -14.5%
[2]
  activity, negative = inhibition: 2.32%
[3]
  Potency: > 20.6 µM
[4]
  activation: 10.2%

## COCCNC(=O)c1c(N)n(/N=C/c2cccs2)c2nc3ccccc3nc12
[1]
  activity change, negative = inhibition: -0.395%
[2]
  activity, negative = inhibition: 19.9%
[3]
  Potency: > 20.6 µM
[4]
  Potency: 10 µM (active)
